Screening data from PubChem.
Sampled rows, rich in hits. Any-hit rate of the full collection: about 0.79%.
Tat export inh: inhibitors of E. coli Tat protein transport; E. coli MC4100 TorA-mCherry Tat export, fluorescence; inhibition, % at 10 µM; 0.036% of 340,000 active;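 active = mean replicate inhibition at least 50% and at least half of replicates individually reaching 50%; inconclusive = only one of the two criteria met; inactive = neither criterion met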;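 note: exported cargo escapes ClpAP degradation while cytoplasmic cargo is degraded and loses fluorescence; 0% = median of neutral control wells and 100% = median of NaSCN control wells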
AddAB inh: less growth of phage-infected E. coli with AddAB; inhibition, % at 11.9 µM; 0.29% of 330,000 active; E. coli expressing H. pylori AddAB, absorbance growth; AID 435030; in the data active = inhibition above about 12%;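 note: 0% = vehicle wells of infected cells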
phage Ecoli inh: E. coli growth loss with phage present. AID 651602. growth absorbance. inhibition, % at 11.9 µM. 0.26% of 360,000 active; in the data active = inhibition above about 11%
AI-2 QS mod: Vibrio harveyi AI-2 quorum sensing modulation; Vibrio harveyi JMH597 AI-2 luminescence/OD600 ratio, 9 h; stronger effect = lower value; strain lacks LuxN and CqsS sensors; 0 = neutral-control median; activity change, % at 7.5 µM; 0.4% of 300,000 active; AID 2094; in the data active = activity change below about -75%, passing the limit was not always enough; inconclusive = no clear call, values can overlap the other calls;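 note: luminescence divided by OD600 gain over 9 h not by final OD600 alone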
E coli growth-1: blocks Escherichia coli growth | OD600, 23 h; stronger effect = lower value | OD600 absorbance (no concentration beside the values) | 0.21% of 330,000 active;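 active = OD600 absorbance below the run mean of sample wells minus 3.6 SD, in any replicate, cut at about 0.56 in these data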
E coli growth-2: counter-screen for AddAB inhibitors: E. coli growth inhibition; E. coli V3065 growth, OD600 absorbance, 18 h; inhibition, % at 11.9 µM; 0.27% of 330,000 active;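 active = inhibition above the campaign's mean inhibition across all tested compounds plus 3 SD, cut at about 9.9% in these data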;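 note: uninfected addAB+ strain grown without phage in ampicillin broth; 0% = DMSO wells and 100% = ciprofloxacin 0.95 µg/ml wells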
JMH597 growth: retest Vibrio harveyi JMH597 growth inhibition | OD600 absorbance, 9 h; lacks LuxN and CqsS sensors | growth inhibition, % at 7.5 µM | AID 2726 | shares compounds with AI-2 QS mod | 1% of 750 active;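 active = every replicate shows growth inhibition above 50%; inconclusive = at least half, but not all, replicates pass that cutoff; inactive = fewer than half of replicates pass it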
BB721 lum counter: retest counter-screen: lowers luminescence of constitutive-QS Vibrio harveyi BB721; shares compounds with AI-2 QS mod; 9 h; inhibition, % at 7.5 µM; 95% of 750 active;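 active = inhibition above about 80% in every replicate, not just on average, limit read from the data; inconclusive = at least half of replicates past the limit, but not all; inactive = fewer than half of replicates past the limit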
BB721 growth rt: retest Vibrio harveyi BB721 growth inhibition | OD600 absorbance, 9 h | 3% of 750 active | growth inhibition, % at 7.5 µM | shares compounds with AI-2 QS mod | AID 2728;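 active = every replicate shows growth inhibition above 50%; inconclusive = at least half but not all replicates above 50% inhibition; inactive = under half of replicates above 50% inhibition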
JMH597 AI-2 mod: Vibrio harveyi AI-2 signaling luminescence modulation – JMH597 strain, confirmation. shares compounds with AI-2 QS mod. Vibrio harveyi JMH597 AI-2 quorum sensing luminescence, 9 h; luxN and CqsS knockout, AI-2 only. inhibition, % at 7.5 µM. 97% of 750 active. AID 2736;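 active = every replicate shows more than 75% inhibition of signal versus neutral control wells; inconclusive = half to three quarters of replicates exceed 75% inhibition; inactive = fewer than half of replicates exceed 75% inhibition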
AddAB conf: growth loss of T4-infected E. coli expressing H. pylori AddAB, confirmed; AID 488942; E. coli V3065 expressing H. pylori AddAB, T4 phage, OD; T4 phage with gene 2 nonsense mutations; shares compounds with AddAB inh; 64% of 880 active; inhibition, % at 11.9 µM;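 active = mean inhibition above a set limit taken from the earlier primary screen, cut at about 13% in these data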;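 note: higher means less bacterial growth since AddAB block lets phage replicate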
RecBCD counter: AddAB counter-screen: growth loss of RecBCD+ E. coli infected with mutant T4 phage; shares compounds with AddAB inh; E. coli V66 + mutant T4 phage, OD growth; inhibition, % at 11.9 µM; 73% of 880 active; AID 488955;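 active = mean inhibition above the mean of solvent-only control wells plus 3 SD, cut at about 4% in these data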;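 note: optical density read after an 18 h incubation at 37 °C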
Bact viability: reduces bacterial viability, AddAB inhibitor counter-screen | absorbance (AddAB counterscreen) | inhibition, % at 11.9 µM | 35% of 880 active | shares compounds with AddAB inh | AID 488956; in the data active = inhibition above about 25%
* = called active by the depositor; ? = inconclusive; . = no result shown; ! = a repeat was not active.

SMILES	Tat export inh	AddAB inh	phage Ecoli inh	AI-2 QS mod	E coli growth-1	E coli growth-2	others
COC(=O)C1=C(c2ccc3ccccc3c2)CC2CCC1N2C(=O)NCc1ccc(C(F)(F)F)cc1 (stereo not drawn)	.	.	.	.	0.76	.
COC(=O)C1=C(c2ccc(OC)c(OC)c2)CC2CCC1N2C(=O)N1CCOCC1 (stereo not drawn)	.	.	.	.	0.67	.
CCCCCC[N+](=O)[O-]	-5	3	4	.	0.67	2
CN(C)C(=S)SSC(=S)N(C)C	12	0	5	24	0.49*	-1
COC(=O)C1=C(c2ccccc2OCc2ccccc2)CC2CCC1N2C(=O)NC1CCN(Cc2ccccc2)CC1 (stereo not drawn)	.	.	.	.	0.66	.
Oc1ccc(Cl)c(Cl)c1	-2	-1	0	.	0.6	0
N#CSCC(=O)N1c2ccccc2CCc2ccccc21	-11	3	1	-76*	0.68	-1
O=C(c1cc2cc(Br)ccc2[nH]1)N1CCC2(CC1)OCCO2	0	5	3	?	0.71	1	JMH597 growth=-4;BB721 lum counter=94*;BB721 growth rt=-1;JMH597 AI-2 mod=96*
c1ccc2c(c1)[nH]c1cnccc12	8	4	4	13	0.63	3
COC(=O)C1=C(c2ccc(-c3ccccc3)c(F)c2)CC2CCC1N2C(=O)NCc1cc(C)oc1C(F)(F)F (stereo not drawn)	.	.	.	.	0.71	.
Cc1ccc(C(=O)NC(C)CN2C3=NCC(Cc4ccccc4)N3CC2Cc2ccc(O)cc2)cc1Br (stereo not drawn)	.	.	.	.	0.68	.
Cc1ccc(O)c(CN2CCN(c3ccccc3)CC2)c1	11	4	1	-79*	0.71	-1	JMH597 growth=8;BB721 lum counter=85*;BB721 growth rt=-19;JMH597 AI-2 mod=91*
COC1C(OC(=O)c2ccc(C)[nH]2)C(O)C(Oc2ccc3c(O)c(NC(=O)c4ccc(O)c(CC=C(C)C)c4)c(=O)oc3c2Cl)OC1(C)C (stereo not drawn)	-24	3	9	.	0.052*	-1
CN(C)C1(c2nnnn2-c2ccc(Cl)cc2)CCCCC1	-2	10	3	20	.	1
O=c1[nH]sc2cc(F)ccc12	-20	.	-1	-14	0.49*	.
COC(=O)C1=C(c2c(C)noc2C)CC2CCC1N2C(=O)NCCOc1ccc(OC)cc1 (stereo not drawn)	.	.	.	.	0.71	.
COc1cc2c3c(c1OC)Oc1ccc(cc1)C[C@H]1c4c(cc(OC)c(OC)c4Oc4ccc(cc4)C[C@@H]3N(C)CC2)CCN1C	54*	3	1	.	.	0
O=C(Cc1cccs1)N1CCC2(CC1)OCCO2	-3	8	1	16	0.68	11*
COc1cc(C2c3cc4c(cc3C(OC)C3COC(=O)C23)OCO4)cc(OC)c1O (stereo not drawn)	.	.	.	.	0.65	.
CN1C(=O)NC(=O)/C(=C\c2ccc([N+](=O)[O-])o2)C1=O	0	-2	.	22	.	-4
CN(C)C1C(=O)C(C(N)=O)=C(O)C2(O)C(=O)C3=C(O)c4c(O)cccc4C(C)(O)C3CC12 (stereo not drawn)	147*	85*	.	-37	.	94*	AddAB conf=94*;RecBCD counter=93*;Bact viability=92*
CCN(CC)C(=O)c1ccc(NC(=O)Cn2nc(C)c3ccccc3c2=O)cc1	-10	2	3	-88*	0.62	-2	JMH597 growth=-3;BB721 lum counter=94*;BB721 growth rt=-11;JMH597 AI-2 mod=96*
CC(C)CC(N(C)C)C1(c2ccc(Cl)cc2)CCC1 (stereo not drawn)	-6	37*!	2	.	0.52*!	27*!	AddAB conf=100*;RecBCD counter=3;Bact viability=67*
Cn1ncnc2c(=O)n(C)c(=O)nc1-2	128*	47*	.	-81*	0.048*	45*	AddAB conf=73*;RecBCD counter=76*;Bact viability=79*
COC(=O)C1=C(c2ccc(OC)c(OC)c2)CC2CCC1N2C(=O)NC1CCCCC1 (stereo not drawn)	.	.	.	.	0.7	.
SMILES	Tat export inh	AddAB inh	phage Ecoli inh	AI-2 QS mod	E coli growth-1	E coli growth-2	others
CCN(CC)C(=O)c1ccc(NC(=O)c2ccc(-c3nn(C)c(=O)c4ccccc34)cc2)cc1	-4	3	5	16	0.68	0
CN1C(=O)NC(=O)/C(=C/c2ccc([N+](=O)[O-])o2)C1=O	.	3	2	15	0.3*	2
N#CC1c2ccccc2-n2nncc2CN1Cc1cc(Cl)cc(Cl)c1 (stereo not drawn)	56*	.	4	.	.	.
CCCCCCCCCCCCCCCC[N+](C)(C)C	32	-1	1	-31	0.069*	2
CCCN1CCC2c3cc(O)ccc3CCC21 (stereo not drawn)	.	.	.	.	0.67	.
O=C1NC(=S)NC(=O)C1=Cc1ccc(Br)s1	-3	3	1	-87*	0.66	-1
COC(=O)C1=C(c2cc3ccccc3o2)CC2CCC1N2C(=O)NCc1ccc(C(F)(F)F)cc1 (stereo not drawn)	.	.	.	.	0.74	.
CCCNC(=O)N1C2CCC1C(C(=O)OC)=C(c1cc3ccccc3s1)C2 (stereo not drawn)	.	.	.	.	0.69	.
CN1C(=O)/C(=C\c2ccc(Br)s2)C(=O)NC1=S	-9	5	2	?	.	-1
Oc1cc(Cl)c(Cl)c(Cl)c1	-13	.	3	.	0.068*	.
Cc1c2ccncc2c(C)c2c1[nH]c1ccccc12	-10	13*	.	4	0.42*	14*	AddAB conf=9;RecBCD counter=0;Bact viability=11
